From PubChem BioAssay AID1159580 (chemical genetic matrix, 2015)
Screen size: about 5,500 compounds; about 2,000 (36%) were called active. About 18% were inconclusive and are not listed. Cut-off read from the data, not from the text of the source: active = normalized growth mostly below about 0.91 (no sharp cut-off); inconclusive = no clear call, values can overlap the other calls; inactive = mostly above about 0.92. This is one part of the list.

Assay: chemical genetic growth profiling, strain panel (AID 1159580);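 note: tested at 20 µM; growth read once vehicle control cultures reached saturation at 30 °C; 1 = growth at the plate median or of vehicle wells; lower values mean less growth of the strain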
Settings: growth OD

Measured: normalized growth

CC(NCCC(c1ccccc1)c1ccccc1)c1ccccc1 (configuration not stated)
inactive: S. cerevisiae deletion strains, locus YKL009W, strain mrt4, active compounds read low 0.944 | S. cerevisiae deletion strains, locus YKL068W, active compounds read low 0.981 | S. cerevisiae deletion strains, locus YKL085W, strain MDH1 (second series), active compounds read low 0.985 | S. cerevisiae deletion strains, locus YKL085W, strain MDH1, active compounds read low 0.985 | S. cerevisiae deletion strains, locus YKL160W, strain elf1, active compounds read low 0.908 | S. cerevisiae deletion strains, locus YKL190W, strain CNB1, active compounds read low 0.988 | S. cerevisiae deletion strains, locus YKR001C, strain vps1, active compounds read low 0.936 | S. cerevisiae deletion strains, locus YKR026C, strain gcn3, active compounds read low 1.01 | S. cerevisiae deletion strains, locus YKR091W, strain srl3, active compounds read low 1 | S. cerevisiae deletion strains, locus YLL001W, strain dnm1, active compounds read low 0.945 | S. cerevisiae deletion strains, locus YLL026W, active compounds read low 0.981 | S. cerevisiae deletion strains, locus YLL041C, strain sdh2, active compounds read low 0.997 | S. cerevisiae deletion strains, locus YLR027C, strain aat2, active compounds read low 0.934 | S. cerevisiae deletion strains, locus YLR039C, strain RIC1, active compounds read low 1.28 | S. cerevisiae deletion strains, locus YLR058C, strain SHM2, active compounds read low 0.958 | S. cerevisiae deletion strains, locus YLR102C, strain apc9, active compounds read low 0.985 | S. cerevisiae deletion strains, locus YLR113W, strain HOG1, active compounds read low 1.01 | S. cerevisiae deletion strains, locus YLR221C, strain rsa3, active compounds read low 0.937 | S. cerevisiae deletion strains, locus YLR258W, strain gsy2, active compounds read low 0.974 | S. cerevisiae deletion strains, locus YLR262C, strain YPT6 (second series), active compounds read low 0.986 | S. cerevisiae deletion strains, locus YLR262C, strain YPT6, active compounds read low 1.16 | S. cerevisiae deletion strains, locus YLR268W, strain sec22, active compounds read low 0.989 | S. cerevisiae deletion strains, locus YLR320W, strain mms22, active compounds read low 0.898 | S. cerevisiae deletion strains, locus YLR330W, strain CHS5, active compounds read low 0.992 | S. cerevisiae deletion strains, locus YLR342W, strain FKS1 (second series), active compounds read low 0.885 | S. cerevisiae deletion strains, locus YLR342W, strain FKS1, active compounds read low 0.993 | S. cerevisiae deletion strains, locus YLR357W, strain rsc2, active compounds read low 1 | S. cerevisiae deletion strains, locus YLR371W, strain rom2, active compounds read low 0.97 | S. cerevisiae deletion strains, locus YLR384C, strain iki3, active compounds read low 1 | S. cerevisiae deletion strains, locus YLR418C, strain cdc73, active compounds read low 0.857 | S. cerevisiae deletion strains, locus YML016C, strain PPZ1, active compounds read low 0.977 | S. cerevisiae deletion strains, locus YML032C, strain rad52, active compounds read low 0.937 | S. cerevisiae deletion strains, locus YML124C, strain tub3, active compounds read low 0.991 | S. cerevisiae deletion strains, locus YMR078C, strain ctf18, active compounds read low 0.99 | S. cerevisiae deletion strains, locus YMR125W, strain sto1, active compounds read low 0.946 | S. cerevisiae deletion strains, locus YMR129W, active compounds read low 0.997 | S. cerevisiae deletion strains, locus YMR205C, strain PFK2, active compounds read low 0.963 | S. cerevisiae deletion strains, locus YMR223W, strain ubp8, active compounds read low 0.933 | S. cerevisiae deletion strains, locus YMR263W, strain SAP30, active compounds read low 0.942 | S. cerevisiae deletion strains, locus YMR307W, strain GAS1, active compounds read low 0.986 | S. cerevisiae deletion strains, locus YNL067W, strain RPL9B, active compounds read low 0.948 | S. cerevisiae deletion strains, locus YNL071W, strain lat1, active compounds read low 0.953 | S. cerevisiae deletion strains, locus YNL128W, strain TEP1, active compounds read low 0.884 | S. cerevisiae deletion strains, locus YNL153C, strain GIM3, active compounds read low 0.921 | S. cerevisiae deletion strains, locus YNL183C, strain NPR1, active compounds read low 0.933 | S. cerevisiae deletion strains, locus YNL233W, strain BNI4, active compounds read low 0.927 | S. cerevisiae deletion strains, locus YNL248C, strain rpa49, active compounds read low 0.904 | S. cerevisiae deletion strains, locus YNL250W, strain rad50, active compounds read low 0.943 | S. cerevisiae deletion strains, locus YNL271C, strain bni1, active compounds read low 0.99 | S. cerevisiae deletion strains, locus YNL298W, strain CLA4, active compounds read low 0.974 | S. cerevisiae deletion strains, locus YNL307C, strain MCK1, active compounds read low 0.974 | S. cerevisiae deletion strains, locus YNL322C, strain KRE1 (second series), active compounds read low 1.03 | S. cerevisiae deletion strains, locus YNL322C, strain KRE1, active compounds read low 0.97 | S. cerevisiae deletion strains, locus YNR049C, strain mso1, active compounds read low 1 | S. cerevisiae deletion strains, locus YNR052C, strain pop2, active compounds read low 0.92 | S. cerevisiae deletion strains, locus YOL012C, strain htz1 0.924 | S. cerevisiae deletion strains, locus YOL147C, strain pex11, active compounds read low 1 | S. cerevisiae deletion strains, locus YOR061W, strain CKA2, active compounds read low 0.938 | S. cerevisiae deletion strains, locus YOR069W, strain VPS5, active compounds read low 0.986 | S. cerevisiae deletion strains, locus YOR080W, strain dia2, active compounds read low 1 | S. cerevisiae deletion strains, locus YOR144C, strain elg1, active compounds read low 0.989 | S. cerevisiae deletion strains, locus YOR184W, strain ser1, active compounds read low 1.01 | S. cerevisiae deletion strains, locus YOR231W, strain MKK1, active compounds read low 0.992 | S. cerevisiae deletion strains, locus YOR265W, strain rbl2, active compounds read low 1 | S. cerevisiae deletion strains, locus YOR316C, strain cot1, active compounds read low 0.98 | S. cerevisiae deletion strains, locus YPL055C, strain LGE1, active compounds read low 0.782 | S. cerevisiae deletion strains, locus YPL078C, strain atp4, active compounds read low 0.939 | S. cerevisiae deletion strains, locus YPL106C, strain sse1, active compounds read low 1.08 | S. cerevisiae deletion strains, locus YPL240C, strain hsp82, active compounds read low 0.999 | S. cerevisiae deletion strains, locus YPL241C, strain CIN2, active compounds read low 0.985 | S. cerevisiae deletion strains, locus YPL256C, strain CLN2, active compounds read low 0.972 | S. cerevisiae deletion strains, locus YPR119W, strain clb2, active compounds read low 0.994 | S. cerevisiae deletion strains, locus YPR141C, strain kar3, active compounds read low 0.969 | S. cerevisiae deletion strains, locus YPR167C, strain met16, active compounds read low 0.977 | S. cerevisiae deletion strains, strain wtn01, active compounds read low 0.964 | S. cerevisiae strains, strain wild type, active compounds read low 0.974
active: S. cerevisiae deletion strains, locus YJR075W, strain HOC1, active compounds read low 0.875 | S. cerevisiae deletion strains, locus YLR370C, strain arc18, active compounds read low 0.822 | S. cerevisiae deletion strains, locus YML120C, strain ndi1, active compounds read low 0.886 | S. cerevisiae deletion strains, locus YMR058W, strain fet3, active compounds read low 0.849 | S. cerevisiae deletion strains, locus YMR231W, strain pep5, active compounds read low 0.731 | S. cerevisiae deletion strains, locus YNL209W, strain ssb2, active compounds read low 0.888 | S. cerevisiae deletion strains, locus YOL006C, strain TOP1, active compounds read low 0.468 | S. cerevisiae deletion strains, locus YOR001W, strain rrp6, active compounds read low 0.887 | S. cerevisiae deletion strains, locus YOR070C, strain gyp1, active compounds read low 0.908 | S. cerevisiae deletion strains, locus YOR083W, strain WHI5, active compounds read low 0.846 | S. cerevisiae deletion strains, locus YOR106W, strain vam3, active compounds read low 0.618 | S. cerevisiae deletion strains, locus YOR136W, strain idh2, active compounds read low 0.907 | S. cerevisiae deletion strains, locus YOR270C, strain vph1, active compounds read low 0.375 | S. cerevisiae deletion strains, locus YOR290C, strain snf2, active compounds read low 0.837 | S. cerevisiae deletion strains, locus YPL051W, strain arl3, active compounds read low 0.767 | S. cerevisiae deletion strains, locus YPR163C, strain tif3, active compounds read low 0.872
